Data on four molecules can be found in PubChem BioAssay.

Assay [1] concerns Wnt5a (protein binding on small-molecule microarray). Put plainly: Wnt5a binders on small-molecule microarray, primary screen, biophysical, 635/667 nm fluorescence (AID 1142).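 Note: fluorescence read at 667 nm with signal to noise per printed feature.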 To be noted: 635 nm fluorescence, higher = more signal.
A short description of assay [2]: cell viability in Huh7 cells, primary screen, cytotoxicity control for HCV replication inhibitor project, CellTiter-Glo luminescence, basal, 48 h (AID 1143).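 Note: Huh7 hepatoma cells carrying a hepatitis C replication reporter with no stimulus; test concentration not given here.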 Conditions: Huh7 HCV replicon, higher = more signal, called active from +8 up or from −8 down.
Assay [3] in a line: P. aeruginosa biofilm formation inhibitors, primary screen, PAO1 strain, BacTiter-Glo luminescence, LB-PBS (AID 1144). To be noted: 12 h, higher = more signal.
Assay [4] in a line: CREB reporter modulators without forskolin, primary screen, cell-based, PC12, CRE-LacZ reporter, unstimulated (AID 1145). To be noted: no forskolin, luminescence, 4.5 h, higher = more signal, called active from +8 up or from −8 down.
Assay [5] in a line: CREB reporter modulators under forskolin, primary screen, cell-based, PC12, CRE-LacZ reporter, forskolin-stimulated (AID 1146).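 Note: PC12 cells with 6xCRE LacZ reporter stimulated by forskolin 10 µM; beta-galactosidase reporter signal reflecting CREB driven transcription.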 To be noted: luminescence, 4.5 h, higher = more signal, called active from +8 up or from −8 down.
Assay [6] addresses Streptavidin (Streptomyces avidinii) (UniProt P22629). Description: streptavidin binders on small-molecule microarray, primary screen, artefact control for SMM compound annotation, biophysical, 635/667 nm fluorescence (AID 1147).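 Note: signal reflects streptavidin binding to arrayed compounds as a control protein.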 To be noted: streptavidin binding, higher = more signal.
The nature of assay [7]: small-molecule binders of probe aInhba, primary screen, biochemical, small-molecule microarray, 635/667 nm fluorescence (AID 1148).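 Note: score merges 667nm spot fluorescence with signal-to-noise for antibody binding to printed compounds.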 Conditions: higher = more signal.
Assay [8] has as its target Torsin-1A (Homo sapiens) (UniProt O14656). Put plainly: torsin A binders from cell lysate, primary screen, small-molecule microarray, wild-type, 635/667 nm (AID 1149). To be noted: COS7 hTOR1A-WT lysate, 635 nm fluorescence, higher = more signal.
The target is the same in assay [9]. Put plainly: small-molecule binders of mutant TOR1A in lysate, primary screen, cell lysate, small-molecule microarray, COS7 lysate, 635/667 nm fluorescence (AID 1150).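 Note: score pools 667 nm emission and signal to noise measuring lysate protein binding.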 To be noted: COS7 hTOR1A mutant lysate, 635 nm fluorescence, higher = more signal.
Assay [10] concerns Sonic hedgehog protein (Shh). Description: small-molecule binders of Shh protein, primary screen, biochemical, small-molecule microarray, 635/667 nm fluorescence (AID 1151).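 Note: Shh protein binding to compounds spotted on small-molecule microarray slides; score combines spot fluorescence intensity with signal-to-noise across triplicate slides.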 Conditions: small-molecule microarray binding, 635 nm fluorescence; higher = more signal.
Assay [11] is described as follows: E. coli DRC41 culture turbidity changes, primary screen, E. coli filamentation inducer project, strain DRC41, OD650, 48 h (AID 1152).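 Note: E. coli MC1000 strain DRC41 lacking acrAB efflux pump and sulA.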 Conditions: E. coli DRC41 (acrAB sulA), higher = more signal, called active from +8 up or from −8 down.
The nature of assay [12]: small-molecule binders of probe aLefty1, primary screen, biochemical, small-molecule microarray, 635/667 nm fluorescence (AID 1153).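 Note: score merges spot fluorescence with signal-to-noise ratio from the scanned slide images.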 To be noted: higher = more signal.
The nature of assay [13]: PSAC antagonists in infected red cells, primary screen, cell-based, P. falciparum Indochina, OD700, 1 h (AID 1154). To be noted: P. falciparum Indochina infected RBC osmotic lysis, higher = more signal, called active from +8 up or from −8 down.
Assay [14] can be described thus: PSAC antagonists in infected red cells, primary screen, cell-based, P. falciparum Indochina, OD700, 2 h (AID 1155).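 Note: lysis reports solute entry through the parasite surface anion channel PSAC; channel blockers reduce lysis of infected cells.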 Conditions: P. falciparum Indochina infected erythrocytes, osmotic lysis OD700; higher = more signal, called active from +8 up or from −8 down.
A short description of assay [15]: osmotic lysis modulators in infected erythrocytes, primary screen, PSAC antagonist project, cell-based, P. falciparum Indochina, OD700, 3 h (AID 1156). To be noted: higher = more signal, called active from +8 up or from −8 down.
Assay [16] can be described thus: PSAC antagonists in infected red cells, primary screen, cell-based, P. falciparum Indochina, OD700, 18 h (AID 1157). Conditions: P. falciparum Indochina infected erythrocytes, osmotic lysis OD700, 18 h; higher = more signal, called active from +8 up or from −8 down.
Assay [17] can be described thus: modulators of S6 phosphorylation in cells, primary screen, cell-based, A549, cytoblot, luminescence, serum-stimulated (AID 1158).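 Note: serum-stimulated A549 lung adenocarcinoma cells; signal is phosphorylated S6 detected by cytoblot immunostaining with HRP secondary.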 To be noted: A549 phospho-S6 cytoblot, 5 h, higher = more signal.
Assay [18] has as its target NADPH oxidase 2 (Homo sapiens) (UniProt P04839). Put plainly: NOX2-dependent H2O2 signal modulators, primary screen, NOX inhibitor project, cell-based, HEK293-NOX2, PMA-stimulated, Amplex Red fluorescence (AID 1159). Note: test concentration not given here. To be noted: 45 min, higher = more signal, called active from +8 up or from −8 down.
Assay [19] concerns the target NADPH oxidase 4 (Homo sapiens) (UniProt Q9NPH5). Put plainly: NOX4-dependent H2O2 signal modulators, primary screen, NOX inhibitor project, cell-based, HEK293-NOX4, tetracycline-induced, Amplex Red fluorescence (AID 1160). Conditions: 45 min, higher = more signal, called active from +8 up or from −8 down.
Assay [20] has as its target NADPH oxidase 5 (Homo sapiens) (UniProt Q96PH1). Description: NOX5-dependent H2O2 signal modulators, primary screen, NOX inhibitor project, cell-based, HEK293-NOX5, Amplex Red fluorescence (AID 1161). To be noted: HEK293-NOX5, ionomycin, 45 min, higher = more signal.

Molecules are shown by their SMILES. Active and inactive are the calls of the source. Unless noted, the rule behind the calls is not given here.

NADPH oxidase 5 (Homo sapiens), sequence (Q96PH1 whole entry, looked up): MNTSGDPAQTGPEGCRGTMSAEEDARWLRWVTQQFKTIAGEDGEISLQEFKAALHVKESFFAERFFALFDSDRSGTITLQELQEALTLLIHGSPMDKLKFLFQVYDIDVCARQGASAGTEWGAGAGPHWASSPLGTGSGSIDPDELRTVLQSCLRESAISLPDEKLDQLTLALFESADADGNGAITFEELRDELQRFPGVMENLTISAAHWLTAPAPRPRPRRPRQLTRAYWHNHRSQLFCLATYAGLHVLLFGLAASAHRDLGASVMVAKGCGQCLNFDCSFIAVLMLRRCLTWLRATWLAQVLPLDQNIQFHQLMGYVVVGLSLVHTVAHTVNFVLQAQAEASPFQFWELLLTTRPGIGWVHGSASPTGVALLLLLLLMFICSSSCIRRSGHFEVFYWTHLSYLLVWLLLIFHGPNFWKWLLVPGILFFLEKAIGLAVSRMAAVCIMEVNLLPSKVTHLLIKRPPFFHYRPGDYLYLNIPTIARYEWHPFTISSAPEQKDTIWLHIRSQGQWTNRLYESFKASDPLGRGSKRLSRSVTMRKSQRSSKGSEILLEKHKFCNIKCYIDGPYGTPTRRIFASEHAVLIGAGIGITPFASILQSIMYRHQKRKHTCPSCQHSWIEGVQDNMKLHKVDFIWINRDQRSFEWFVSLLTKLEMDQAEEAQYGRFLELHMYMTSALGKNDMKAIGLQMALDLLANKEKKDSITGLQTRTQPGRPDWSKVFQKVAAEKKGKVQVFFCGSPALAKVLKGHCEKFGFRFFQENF
NADPH oxidase 4 (Homo sapiens), sequence (Q9NPH5 whole entry, looked up): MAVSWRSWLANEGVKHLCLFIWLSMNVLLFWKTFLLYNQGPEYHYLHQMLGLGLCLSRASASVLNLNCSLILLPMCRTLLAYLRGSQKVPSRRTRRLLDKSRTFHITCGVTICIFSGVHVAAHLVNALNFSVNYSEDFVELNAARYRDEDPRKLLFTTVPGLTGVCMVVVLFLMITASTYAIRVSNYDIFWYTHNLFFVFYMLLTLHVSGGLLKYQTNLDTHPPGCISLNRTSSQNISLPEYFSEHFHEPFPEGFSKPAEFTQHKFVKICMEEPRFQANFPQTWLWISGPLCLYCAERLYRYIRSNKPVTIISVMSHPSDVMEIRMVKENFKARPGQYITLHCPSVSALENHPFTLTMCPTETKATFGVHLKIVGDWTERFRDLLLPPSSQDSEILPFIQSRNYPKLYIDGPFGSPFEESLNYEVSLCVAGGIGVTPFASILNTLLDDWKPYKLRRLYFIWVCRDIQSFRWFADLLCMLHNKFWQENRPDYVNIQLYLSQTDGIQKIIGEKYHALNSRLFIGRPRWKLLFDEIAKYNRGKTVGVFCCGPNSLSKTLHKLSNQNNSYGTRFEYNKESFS
Torsin-1A (Homo sapiens), sequence (O14656 whole entry, looked up): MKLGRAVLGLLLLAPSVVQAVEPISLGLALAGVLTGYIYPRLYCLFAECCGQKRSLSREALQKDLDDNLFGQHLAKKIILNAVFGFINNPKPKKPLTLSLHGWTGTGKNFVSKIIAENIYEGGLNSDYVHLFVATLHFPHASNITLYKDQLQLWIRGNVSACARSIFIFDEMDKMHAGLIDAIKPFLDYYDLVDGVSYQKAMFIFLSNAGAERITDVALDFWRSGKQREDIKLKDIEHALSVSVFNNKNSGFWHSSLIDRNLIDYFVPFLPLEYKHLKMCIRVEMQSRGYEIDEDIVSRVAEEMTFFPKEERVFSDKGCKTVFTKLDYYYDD
NADPH oxidase 2 (Homo sapiens), sequence (P04839 whole entry, looked up): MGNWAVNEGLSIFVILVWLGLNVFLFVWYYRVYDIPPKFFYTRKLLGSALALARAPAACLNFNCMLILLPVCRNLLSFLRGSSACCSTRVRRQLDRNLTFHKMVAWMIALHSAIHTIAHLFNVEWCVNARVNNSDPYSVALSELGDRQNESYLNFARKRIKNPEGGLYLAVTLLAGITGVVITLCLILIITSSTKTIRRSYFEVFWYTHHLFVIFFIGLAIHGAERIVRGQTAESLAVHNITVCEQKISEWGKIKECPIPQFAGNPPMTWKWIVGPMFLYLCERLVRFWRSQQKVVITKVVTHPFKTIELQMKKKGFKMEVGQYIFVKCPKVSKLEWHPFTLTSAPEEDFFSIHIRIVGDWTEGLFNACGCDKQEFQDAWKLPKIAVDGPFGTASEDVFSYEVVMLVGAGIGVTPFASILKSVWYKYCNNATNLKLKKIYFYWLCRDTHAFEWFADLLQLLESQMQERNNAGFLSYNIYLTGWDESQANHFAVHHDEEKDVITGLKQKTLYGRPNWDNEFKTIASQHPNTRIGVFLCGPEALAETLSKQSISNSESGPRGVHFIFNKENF
Streptavidin (Streptomyces avidinii), sequence (P22629 whole entry, looked up): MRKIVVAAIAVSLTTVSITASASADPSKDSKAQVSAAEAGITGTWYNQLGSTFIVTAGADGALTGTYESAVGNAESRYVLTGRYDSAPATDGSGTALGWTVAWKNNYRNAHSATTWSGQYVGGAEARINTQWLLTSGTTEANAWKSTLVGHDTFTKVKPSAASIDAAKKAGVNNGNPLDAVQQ

Turning to `CC(C)NC(=O)[C@@]1(C)c2ccccc2C(=O)N(Cc2ccccc2)[C@H]1c1ccc(CO)cc1`, the composite z-score in assay [1] is -0.442; in [6], -1.23; in [7], -0.312; with Torsin-1A (Homo sapiens) [8] it was 0.654; in the assay with Torsin-1A (Homo sapiens) [9] it was 1.39; in assay [10], 0.504. In addition, the composite z-score in assay [12] is -0.0796. Besides, the z-score in assay [2] was -2.24 (inactive); in assay [3] it was 0.0156 (inactive); in assay [4], -0.592 (inactive); in assay [5], -1.08 (inactive); in assay [11] it was 1.31 (inactive); in assay [13] it was 4.68 (inactive). In addition, the z-score was -0.883 (inactive) in assay [14]; -0.171 (inactive) in assay [15]; -0.851 (inactive) in assay [16]; 1.64 in assay [17]; -1.34 (inactive) in assay [18]; 0.485 (inactive) in assay [19]. The same molecule returned a z-score in assay [20] of 0.872.
`C=C(CCCC)/C(=C/C[C@H](OC(=O)c1ccncc1)c1ccccc1OCCO)c1cc(C(=O)OC)ccc1OC`: the composite z-score is -0.0692 in assay [1]; 0.396 in [6]; 0.0391 in assay [7]; 0.0152 with Torsin-1A (Homo sapiens) [8]; 0.369 in the assay with Torsin-1A (Homo sapiens) [9]; 1.43 in [10]. For the same molecule, the composite z-score in assay [12] was determined as 0.165. Also, the z-score in [2] is -1.78 (inactive); in [3] it was -0.402 (inactive); in assay [4], 11.4 (active); in assay [5] it was 0.179 (inactive); in assay [11], 0.0839 (inactive); in [13], 23.6 (active). For the same molecule, the z-score in assay [14] is 6.35 (inactive); in [15], 3.84 (inactive); in [16], 1.44 (inactive); in [17], -0.166; in assay [18] it was 0.559 (inactive); in [19], -0.48 (inactive). Also, the z-score in assay [20] is -1.67.
Take `C[N+](C)(C)CCCC[C@@H]1NC(=O)[C@H]2C[C@@H](C(=O)NCCCCCNC(=O)CS)[C@@H](c3cccc(OCCO)c3)N2C1=O`: the composite z-score is 0.0448 in [1]; 0.474 in assay [6]; -0.176 in [7]; 0.116 in the assay with Torsin-1A (Homo sapiens) [8]; 0.653 with Torsin-1A (Homo sapiens) [9]; 0.602 in assay [10]. In assay [12], the composite z-score is 0.144. The z-score is -0.907 (inactive) in assay [2]; 0.236 (inactive) in assay [3]; 0.13 (inactive) in [4]; 0.487 (inactive) in assay [5]; 0.19 (inactive) in assay [11]; 1.59 (inactive) in assay [13]. Further, the z-score in assay [14] was -0.0251 (inactive); in assay [15], -0.89 (inactive); in assay [16], 0.204 (inactive); in [17], -0.0362; in [18], 1.94 (inactive); in assay [19], 0.816 (inactive). The z-score in [20] is 1.35.
As to `C=CCNC(=O)[C@H]1[C@@H]2C(=O)O[C@@H](c3ccccc3)[C@@H](c3ccccc3)N2[C@@H](c2ccc(OCCO)cc2)[C@]12C(=O)Nc1ccccc12`, the composite z-score in assay [1] is -0.159; in [6], 0.917; in assay [7], -0.244; in the assay with Torsin-1A (Homo sapiens) [8], 0.0646; with Torsin-1A (Homo sapiens) [9], 0.841; in [10], -0.0035. Also, in assay [12], the composite z-score amounted to 1.21. Further, the z-score in assay [2] was -1.62 (inactive); in assay [3] it was -0.9 (inactive); in [4], 0.389 (inactive); in assay [5], 1.1 (inactive); in assay [11], 0.738 (inactive); in assay [13], 10.1 (active). Also, the z-score was 1.01 (inactive) in assay [14]; -0.444 (inactive) in assay [15]; 0.81 (inactive) in assay [16]; 0.0226 in assay [17]; 1.87 (inactive) in assay [18]; 0.841 (inactive) in assay [19]. The z-score in assay [20] was -0.101.
